Measurements as given in PubChem BioAssay (NCI).
“And” between values parts separate entries of the source, which are not always exact repeats. Identical values can stand only once. The panel holds about 79,000 compounds, 15% with a hit somewhere; the sample as a whole holds those more often. The source holds several records for some structures; these can differ, active in one and inactive in another. The source made the active and inactive calls. Cut-off read from the data, not from the text of the source: active = growth inhibition above about 70%; inactive = the rest.

Assay: NCI Yeast Anticancer Drug Screen. Data for the cln2 rad14 strain (AID 165);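 note: 0% = growth equal to vehicle treated cultures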
Conditions: S. cerevisiae cln2 rad14 strain, stronger effect = higher value
Protocol: Growth inhibition of yeast strains with defined genetic alterations is measured as a screen for potential anti-cancer activity. Selected strains with alterations in DNA damage repair or cell cycle control were exposed to compounds and growth inhibition was measured relative to vehicle treated controls. The strain used in this assay is cln2 rad14

[1] = at 5.0 µM (retest, dose inferred, filed as 0.5)
[2] = at 50.0 µM (retest, dose inferred, filed as 5.0)

Row | Compound | growth inhibition [1] | growth inhibition [2] | growth inhibition (at 50.0 µM)
1 | CCN(CC)CCNC(=O)c1nn(-c2ccc(Cl)cc2)c2c1CCc1cc(OC)ccc1-2 | 2% (inactive) | 39% (inactive) | 28.8% (inactive)
2 | C/C(=N\NC(=S)NNC(=S)N(C)c1ccccc1)c1ccccn1 | 29% (inactive) | 99% (active) | 86.3% (active)
3 | c1ccc2c(c1)ccc1c3ccncc3ccc21 | -11% (inactive) | 96% (active) | 96% (active)
4 | Cc1c(-c2ccccc2)[nH]c2ccccc12 | 51% (inactive) | 99% (active) | 92.3% (active)
5 | CCNc1ccc2c(c1)C(=O)N(OS(C)(=O)=O)C2=O | 8% (inactive) | 21% (inactive) | 69.6% (inactive)
6 | Clc1cc(Cc2ccc(N=C/C=C/c3ccccc3)c(Cl)c2)ccc1N=C/C=C\c1ccccc1 | 14% (inactive) | 74% (active) | 58.8% (inactive)
7 | COC(=O)/C=C1/OC(c2ccc(Br)cc2)=C(Br)C1=O | 2% (inactive) | 14% (inactive) | 33.8% (inactive)
8 | CCOC(=O)C(NC(=O)CC)(N1CCN(c2cc3c(cc2F)c(=O)c(C(=O)O)cn3C2CC2)CC1)C(F)(F)F (stereo not given) | 1% (inactive) | -1% (inactive) | 45.6% (inactive)
9 | NNC(=S)Nc1cccc(Cl)c1 | 66% (inactive) | 96% (active) | –
10 | CCCCC(CC)C(=O)Oc1ccc(C(=O)c2ccccc2)c(O)c1 (stereo not given) | 48% (inactive) | 88% (active) | 65% (inactive)
11 | O=c1ccc(N=Nc2ccccc2)ccc1O | -3% (inactive) | 98% (active) | 98.1% (active)
12 | S=c1cn[nH]c2ccc(Br)cc12 | -68% (inactive) | -20% (inactive) | 35.9% (inactive)
13 | O=C(/C=C/c1cccc2ccccc12)c1ccc(Cl)cc1 | 28% (inactive) | -7% (inactive) | –
14 | CC(C)c1cccc(O)c(=O)c1 | -4% (inactive) and 4% (inactive) | 12% (inactive) and 99% (active) | 96.3% (active) and 89.7% (active)
